{"source": "the OligoGym collection", "data": [{"target": "EIF4EBP2", "assay": "pooled miR-30 sensor sort-seq; sequence = guide strand", "conditions": "shRNA", "values": [{"sequence": "TTGTTCAAGTTGTTCAAATTGT", "sensor-assay potency score (higher = more potent)": -0.233}, {"sequence": "TCGCTGATGGCCACGGTGCGGG", "sensor-assay potency score (higher = more potent)": -1.63}, {"sequence": "TCCAACAGAAACTTTCTGTCAT", "sensor-assay potency score (higher = more potent)": -0.136}, {"sequence": "TTCAATTAAGGTGCCAGGGCTA", "sensor-assay potency score (higher = more potent)": -0.657}, {"sequence": "TCAAATTGTTTACTTCTACTTT", "sensor-assay potency score (higher = more potent)": -0.42}, {"sequence": "TTCTGTCATAAATGATTCGAGT", "sensor-assay potency score (higher = more potent)": -1.23}, {"sequence": "TTTCTGTCATAAATGATTCGAG", "sensor-assay potency score (higher = more potent)": -0.301}, {"sequence": "TGATTCGAGTTCCTCCCGGTGT", "sensor-assay potency score (higher = more potent)": -0.789}, {"sequence": "ATGTTTCCTGTCGTGATTGTTC", "sensor-assay potency score (higher = more potent)": -0.959}, {"sequence": "TGTTCAAATTGTTTACTTCTAC", "sensor-assay potency score (higher = more potent)": -0.311}, {"sequence": "TTGTTCAAATTGTTTACTTCTA", "sensor-assay potency score (higher = more potent)": -0.655}, {"sequence": "TAGTCATGAGGTAGCTGCGCGG", "sensor-assay potency score (higher = more potent)": -1.17}, {"sequence": "AATTGTTTACTTCTACTTTGGA", "sensor-assay potency score (higher = more potent)": 0.534}, {"sequence": "TACTTCTACTTTGGAGTCTTCA", "sensor-assay potency score (higher = more potent)": -0.613}, {"sequence": "AAATGATTCGAGTTCCTCCCGG", "sensor-assay potency score (higher = more potent)": -0.69}, {"sequence": "TAAATGATTCGAGTTCCTCCCG", "sensor-assay potency score (higher = more potent)": 0.0359}, {"sequence": "ATAGTCATGAGGTAGCTGCGCG", "sensor-assay potency score (higher = more potent)": -0.462}, {"sequence": "AAACTTTCTGTCATAAATGATT", "sensor-assay potency score (higher = more potent)": -1.63}, {"sequence": "AATAGTCATGAGGTAGCTGCGC", "sensor-assay potency score (higher = more potent)": -0.823}, {"sequence": "TGGTGCAATAGTCATGAGGTAG", "sensor-assay potency score (higher = more potent)": -1.72}, {"sequence": "TACTTTGGAGTCTTCAATTAAG", "sensor-assay potency score (higher = more potent)": -1.27}, {"sequence": "TTCTACTTTGGAGTCTTCAATT", "sensor-assay potency score (higher = more potent)": -1.52}, {"sequence": "TTGGAGTCTTCAATTAAGGTGC", "sensor-assay potency score (higher = more potent)": -0.116}, {"sequence": "AATGATTCGAGTTCCTCCCGGT", "sensor-assay potency score (higher = more potent)": 0.498}]}, {"target": "ELF2", "assay": "pooled miR-30 sensor sort-seq; sequence = guide strand", "conditions": "shRNA", "values": [{"sequence": "TGTCATTACAACAGGTACCTGC", "sensor-assay potency score (higher = more potent)": 0.12}, {"sequence": "TTGTTCTTCTGCCACATCTTGC", "sensor-assay potency score (higher = more potent)": -0.939}, {"sequence": "TTGTCTGCAGTTGACACTGTGC", "sensor-assay potency score (higher = more potent)": -0.232}, {"sequence": "TTTGTCTGCAGTTGACACTGTG", "sensor-assay potency score (higher = more potent)": 0.266}, {"sequence": "TTTCACATCATGTTCTTGCTTT", "sensor-assay potency score (higher = more potent)": 0.568}, {"sequence": "TTGAACTGATATACAAGCCTCT", "sensor-assay potency score (higher = more potent)": 0.343}, {"sequence": "TTCACTTTTGTCATCATCTATG", "sensor-assay potency score (higher = more potent)": -0.773}, {"sequence": "TAGATCTAAAAGAAACTCCCAC", "sensor-assay potency score (higher = more potent)": 0.171}, {"sequence": "TTGTCTTATCTGTACAGTGTGC", "sensor-assay potency score (higher = more potent)": -0.612}, {"sequence": "TAATCTGGCACTTGGAACTGGC", "sensor-assay potency score (higher = more potent)": -0.333}, {"sequence": "TTTATCTTGAAGTAGATCTAAA", "sensor-assay potency score (higher = more potent)": -0.649}, {"sequence": "TTGATTTTCTACTCCATTGCTG", "sensor-assay potency score (higher = more potent)": 0.197}, {"sequence": "TTGATAGTCTCATTACAGGTGT", "sensor-assay potency score (higher = more potent)": -0.336}, {"sequence": "TTTTATCTTGAAGTAGATCTAA", "sensor-assay potency score (higher = more potent)": -0.166}]}]}
